Assay results reported in PubChem BioAssay.

Columns and labels:
[1] = tested on: Human papillomavirus type 1a protein E7 (residues 44-93); assay: small molecules binding HPV E7 44-93 – biochemical, small-molecule microarray, residues 44-93, 635 nm fluorescence, primary screen (AID 1108); details: fluorescence 635 nm, higher = more signal;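 note: E7 fragment applied at 1 µg/mL in TBST for 1 h at 4 C; score combines spot fluorescence with its signal to noise ratio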
[2] = hepatitis C replication reporter changes, two-sided – Huh7 cells, luciferase reporter, HCV replication inhibitor project, primary screen (AID 1109); details: Huh7 HCV replicon luciferase reporter, 48 h; higher = more signal;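 note: huh7 hepatoma cells harbouring a luciferase neomycin HCV replicon reporter; luciferase luminescence as measure of HCV replicon replication; test concentration not given here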
[3] = target: Left-right determination factor 2 (Homo sapiens) (UniProt O00292); assay: small molecules binding LEFTY2 protein – biochemical, small-molecule microarray, 635 nm fluorescence scan, primary screen (AID 1110); details: higher = more signal
[4] = target: Calmodulin-1 (Homo sapiens) (UniProt P0DP23); assay: small molecules binding calmodulin-1 with EGTA – biochemical, small-molecule microarray, Cy5-labelled CALM1, profiling panel (AID 1111); details: Cy5-CALM1 binding fluorescence, higher = more signal;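 note: labelled calmodulin applied in Tris saline Tween buffer holding calcium plus EGTA and DTT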
[5] = target: Calmodulin-1 (Homo sapiens) (UniProt P0DP23); assay: small molecules binding Ca-loaded calmodulin-1 – biochemical, small-molecule microarray, Cy5-labelled CALM1, plus calcium, artefact control for SMM control-protein annotation, profiling panel (AID 1112); details: Cy5-CALM1 binding fluorescence, higher = more signal;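 note: score merges spot fluorescence with signal to noise from triplicate slides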
[6] = probe aWnt5a binding to arrayed compounds – biochemical, biotinylated probe, 635/667 nm fluorescence, primary screen (AID 1113); details: small-molecule microarray, higher = more signal;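 note: score merges 667 nm fluorescence intensity with signal-to-noise per printed feature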
[7] = probe aShh binding to arrayed compounds – biochemical, biotinylated probe, 635/667 nm fluorescence, primary screen (AID 1114); details: small-molecule microarray, higher = more signal;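 note: probe is biotin-labelled aShh protein from a stem cell growth factor screen; measures binding of labelled protein to compounds printed on the slide; score merges feature fluorescence at 667 nm with signal-to-noise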
[8] = probe aNog binding to arrayed compounds – biochemical, biotinylated probe, 635/667 nm fluorescence, primary screen (AID 1115); details: small-molecule microarray, higher = more signal;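 note: probe is biotinylated aNog protein used at 0.15 µg/mL for 1 h at 4 C; z-score combines 667 nm fluorescence of each spot with its signal to noise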
[9] = target: Torsin-1A-interacting protein 1 (Homo sapiens) (UniProt Q5JTV8); assay: compound microarray binding of lysate hLAP1 – cell lysate, small-molecule microarray, COS7 lysate, 635/667 nm fluorescence, primary screen (AID 1116); details: 635 nm fluorescence, higher = more signal
[10] = target: Alpha-bungarotoxin (Bungarus multicinctus) (UniProt P60615); assay: compounds binding labelled alpha-BTX control protein – biochemical, small-molecule microarray, Alexa647 label, 635/667 nm fluorescence, artefact control for SMM control protein annotation, profiling panel (AID 1117); details: alpha-BTX-A647 binding fluorescence, higher = more signal
Chain of Alpha-bungarotoxin (Bungarus multicinctus) (P60615 whole entry, looked up): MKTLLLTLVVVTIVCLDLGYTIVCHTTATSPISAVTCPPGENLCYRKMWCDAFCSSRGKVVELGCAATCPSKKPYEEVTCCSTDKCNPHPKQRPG

Chain of Torsin-1A-interacting protein 1 (Homo sapiens) (Q5JTV8 whole entry, looked up): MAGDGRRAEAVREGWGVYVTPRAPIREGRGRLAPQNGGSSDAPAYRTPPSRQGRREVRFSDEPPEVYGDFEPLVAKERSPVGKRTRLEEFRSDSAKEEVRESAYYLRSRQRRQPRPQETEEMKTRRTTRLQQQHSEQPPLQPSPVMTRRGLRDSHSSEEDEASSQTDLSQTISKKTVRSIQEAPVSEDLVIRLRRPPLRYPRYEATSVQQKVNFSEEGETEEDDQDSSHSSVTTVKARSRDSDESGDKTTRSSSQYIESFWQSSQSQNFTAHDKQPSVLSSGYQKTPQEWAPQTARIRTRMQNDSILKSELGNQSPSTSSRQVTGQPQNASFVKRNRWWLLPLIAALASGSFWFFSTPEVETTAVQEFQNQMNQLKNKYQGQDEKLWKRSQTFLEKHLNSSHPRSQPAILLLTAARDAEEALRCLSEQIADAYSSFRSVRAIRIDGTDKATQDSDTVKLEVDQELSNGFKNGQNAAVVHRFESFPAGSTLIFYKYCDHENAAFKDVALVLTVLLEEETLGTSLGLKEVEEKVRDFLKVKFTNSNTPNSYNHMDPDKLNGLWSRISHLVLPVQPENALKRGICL
Chain of Left-right determination factor 2 (Homo sapiens) (O00292 whole entry, looked up): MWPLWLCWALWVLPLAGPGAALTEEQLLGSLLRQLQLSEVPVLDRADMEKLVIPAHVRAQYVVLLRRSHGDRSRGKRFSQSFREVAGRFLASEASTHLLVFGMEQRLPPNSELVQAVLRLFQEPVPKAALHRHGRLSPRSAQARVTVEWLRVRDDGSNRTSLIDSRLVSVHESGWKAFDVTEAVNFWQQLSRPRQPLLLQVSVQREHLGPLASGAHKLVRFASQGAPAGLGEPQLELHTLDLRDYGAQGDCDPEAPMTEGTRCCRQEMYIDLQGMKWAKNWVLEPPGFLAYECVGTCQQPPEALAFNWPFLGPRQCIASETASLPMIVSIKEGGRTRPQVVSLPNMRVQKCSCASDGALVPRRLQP

Row | Structure (SMILES) | composite z-score [1] | z-score [2] | composite z-score [3] | composite z-score [4] | composite z-score [5] | composite z-score [6] | composite z-score [7] | composite z-score [8] | composite z-score [9] | composite z-score [10]
1 | CCN1C(=O)[C@H]2[C@H]3[C@H](O)[C@H](O)CC(=NNC(=O)OCc4ccccc4)[C@@H]3CC[C@H]2C1=O | -0.577 | 0.232 | -0.0089 | -0.0328 | -0.285 | -0.0405 | -0.0463 | -0.0879 | -0.399 | 0.645
2 | COc1cccc([C@H]2Oc3ccc(OC)cc3C(=NOCC[C@@H]3C=C[C@H](OC(C)=O)[C@@H](COC(C)=O)O3)[C@@H]2O)c1 | 0.687 | -0.544 | 0.492 | -0.547 | -0.314 | -0.0865 | -0.0553 | 0.197 | 0.786 | 0.635
3 | CCOC(=O)CCN1C(=O)[C@H]2[C@H]3[C@H](O)[C@H](O)CC(=NOCC=C(C)CCC=C(C)C)[C@H]3CC[C@H]2C1=O | -0.11 | -0.409 | 0.199 | -0.38 | -0.488 | -0.103 | -0.221 | -0.1 | -0.393 | 0.271
4 | CC(CCC(=O)OC[C@H]1O[C@H](C#Cc2ccccc2)C=C[C@@H]1Oc1ccc(C)cc1)=NO[C@@H](C)c1cc(-c2c(C)cc(C)cc2C)no1 | -0.612 | -0.824 | -0.547 | -0.413 | -0.262 | -0.232 | 0.0121 | -0.118 | 0.328 | 0.326
5 | O=C1C=C[C@@H](O)[C@@H]2[C@@H]3C(=O)N(Cc4ccc5c(c4)OCO5)C(=O)[C@@H]3CC[C@@H]12 | 0.701 | -0.322 | 0.57 | -0.112 | -0.508 | -0.147 | -0.0626 | -0.238 | -0.127 | 0.123
6 | C[C@@H](c1ccccc1)N1C(=O)[C@H]2[C@H]3[C@H](O)[C@H](O)CC(=NNC(=O)OCc4ccccc4)[C@@H]3CC[C@H]2C1=O | -0.347 | -1.01 | 1.17 | -1.16 | -1.94 | -0.158 | 0.0062 | -0.545 | -0.043 | -0.716
7 | O=C1C[C@@H](O)[C@@H](O)[C@@H]2[C@@H]3C(=O)N(c4ccc(F)cc4F)C(=O)[C@@H]3CC[C@H]12 | 0.473 | -0.313 | 0.681 | -0.134 | -0.519 | -0.0718 | -0.18 | -0.213 | 0.82 | 0.0317
8 | CCOC(=O)[C@H](Cc1ccccc1)NC(=O)CCC1CC(OC(=O)NCc2ccc3c(c2)OCO3)CC2(CCCC(COC(=O)NCCOC)O2)O1 (stereo not given in full) | 1.36 | -1.08 | 0.545 | 0.353 | -0.194 | -0.124 | -0.153 | -0.0524 | 0.609 | 0.591
9 | CC(CCC(=O)OC[C@H]1O[C@H](C#Cc2ccccc2)C=C[C@@H]1Oc1ccc(C)cc1)=NO[C@H](C)c1cn([C@@H]2COC[C@H]2O)nn1 | -0.231 | -1.66 | 0.431 | -0.411 | -0.208 | -0.0512 | -0.138 | 0.354 | -0.465 | -0.493
10 | CCN1C(=O)[C@H]2[C@H]3[C@H](O)[C@H](O)CC(=NOCC=C(C)CCC=C(C)C)[C@@H]3CC[C@H]2C1=O | 0.57 | -0.44 | 1.29 | -1.09 | -0.347 | -0.087 | -0.282 | -0.158 | 0.0411 | 0.791
11 | CO[C@H]1COC(=O)[C@H](C)COC(=O)[C@H](C)NC(=O)CC=C[C@H]1C | 0.429 | -0.935 | 0.945 | -0.891 | -1.85 | -0.154 | 0.0121 | -0.41 | 0.143 | -0.369
12 | CC(=O)OC[C@H]1O[C@@H](ON=C(C)CCN2CCCCc3nc(C)c(C)cc32)[C@H](OC(C)=O)[C@@H](OC(C)=O)[C@@H]1OC(C)=O | 1.16 | -0.997 | 0.962 | -0.336 | -0.767 | -0.0337 | 0.0121 | -0.0129 | 0.479 | -0.546
13 | CC(CCN1CCCc2nc(C)c(C)cc21)=NO[C@H](C)c1cn([C@@H]2COC[C@H]2O)nn1 | 0.839 | 0.0504 | 0.831 | -0.253 | -0.718 | -0.0478 | 0.0611 | -0.158 | 0.695 | 0.102
14 | COc1ccc(O[C@H]2C=C[C@@H](c3ccccc3)O[C@@H]2CON=C2c3cc(OC)ccc3O[C@H](c3cccc(OC)c3)[C@H]2O)cc1 | -0.382 | -1.78 | 0.804 | -0.0756 | 0.335 | -0.0735 | 0.296 | -0.106 | 0.399 | 0.328
15 | CCc1cc2c(nc1CC)CCN(CCC(C)=NOC[C@@H](C)[C@H](OCc1ccccc1)C(C)C)C2 | -0.461 | -1.14 | -0.964 | -1.3 | -0.139 | -0.247 | -0.0035 | -0.411 | -0.667 | -0.86
16 | CCOC(=O)[C@H](CC(C)C)NC(=O)CCC1CC(OC(=O)NCCc2ccc(F)cc2)CC2(CCCC(COC(=O)NCCOC)O2)O1 (stereo not given in full) | 1.34 | -0.694 | 1.12 | 0.217 | -0.119 | -0.176 | -0.0769 | -0.438 | 0.461 | 0.411
17 | CC(CCC(=O)OC[C@H]1O[C@H](C#Cc2ccccc2)C=C[C@@H]1Oc1ccc(C)cc1)=NOC(C)CN1CCCCc2nc(C)c(C)cc21 (stereo not given in full) | 0.686 | -1.17 | -0.132 | -0.19 | 0.571 | -0.197 | -0.0626 | -0.257 | -0.0043 | 1.53
18 | CC(=O)OC[C@H]1O[C@@H](ON=C(C)CCC(=O)OC[C@H]2O[C@H](C#Cc3ccccc3)C=C[C@@H]2Oc2ccc(C)cc2)[C@H](OC(C)=O)[C@@H](OC(C)=O)[C@@H]1OC(C)=O | 1.18 | -1.2 | 0.713 | 0.49 | -0.304 | -0.0735 | -0.0769 | -0.156 | 0.415 | -0.0285
